This passage reports inhibition results from ChEMBL document CHEMBL1961873, “Compounds: GSK PKIS; Assays: Nanosyn kinase panel” (2012).

For assay [1], the target named is T1, Inhibitor of nuclear factor kappa-B kinase subunit epsilon (Homo sapiens) (UniProt Q14164).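 Also: reported values are averaged percent inhibition figures against human IKKε.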
T1 sequence (whole entry): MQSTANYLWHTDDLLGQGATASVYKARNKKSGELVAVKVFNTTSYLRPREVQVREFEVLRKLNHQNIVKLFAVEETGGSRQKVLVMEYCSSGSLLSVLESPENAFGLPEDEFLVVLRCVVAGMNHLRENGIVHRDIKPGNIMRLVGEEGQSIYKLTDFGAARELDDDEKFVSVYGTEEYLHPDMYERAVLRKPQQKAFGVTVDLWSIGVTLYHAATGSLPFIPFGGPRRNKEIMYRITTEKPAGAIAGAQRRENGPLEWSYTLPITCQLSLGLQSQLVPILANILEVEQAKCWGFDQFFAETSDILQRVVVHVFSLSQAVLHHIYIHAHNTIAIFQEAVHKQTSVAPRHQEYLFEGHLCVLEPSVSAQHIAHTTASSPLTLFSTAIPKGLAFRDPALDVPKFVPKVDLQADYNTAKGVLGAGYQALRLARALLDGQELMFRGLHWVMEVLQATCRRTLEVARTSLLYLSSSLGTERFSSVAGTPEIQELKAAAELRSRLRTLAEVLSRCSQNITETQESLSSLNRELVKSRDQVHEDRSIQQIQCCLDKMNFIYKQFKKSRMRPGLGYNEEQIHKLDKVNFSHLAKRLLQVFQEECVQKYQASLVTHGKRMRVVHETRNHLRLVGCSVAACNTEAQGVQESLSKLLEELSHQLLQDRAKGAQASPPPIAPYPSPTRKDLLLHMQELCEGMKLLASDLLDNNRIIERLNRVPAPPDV
The note with it: at 1 µM.

Assay [2] concerns the target T2, Serine/threonine-protein kinase Nek1 (Homo sapiens) (UniProt Q96PY6).
T2 sequence (whole entry): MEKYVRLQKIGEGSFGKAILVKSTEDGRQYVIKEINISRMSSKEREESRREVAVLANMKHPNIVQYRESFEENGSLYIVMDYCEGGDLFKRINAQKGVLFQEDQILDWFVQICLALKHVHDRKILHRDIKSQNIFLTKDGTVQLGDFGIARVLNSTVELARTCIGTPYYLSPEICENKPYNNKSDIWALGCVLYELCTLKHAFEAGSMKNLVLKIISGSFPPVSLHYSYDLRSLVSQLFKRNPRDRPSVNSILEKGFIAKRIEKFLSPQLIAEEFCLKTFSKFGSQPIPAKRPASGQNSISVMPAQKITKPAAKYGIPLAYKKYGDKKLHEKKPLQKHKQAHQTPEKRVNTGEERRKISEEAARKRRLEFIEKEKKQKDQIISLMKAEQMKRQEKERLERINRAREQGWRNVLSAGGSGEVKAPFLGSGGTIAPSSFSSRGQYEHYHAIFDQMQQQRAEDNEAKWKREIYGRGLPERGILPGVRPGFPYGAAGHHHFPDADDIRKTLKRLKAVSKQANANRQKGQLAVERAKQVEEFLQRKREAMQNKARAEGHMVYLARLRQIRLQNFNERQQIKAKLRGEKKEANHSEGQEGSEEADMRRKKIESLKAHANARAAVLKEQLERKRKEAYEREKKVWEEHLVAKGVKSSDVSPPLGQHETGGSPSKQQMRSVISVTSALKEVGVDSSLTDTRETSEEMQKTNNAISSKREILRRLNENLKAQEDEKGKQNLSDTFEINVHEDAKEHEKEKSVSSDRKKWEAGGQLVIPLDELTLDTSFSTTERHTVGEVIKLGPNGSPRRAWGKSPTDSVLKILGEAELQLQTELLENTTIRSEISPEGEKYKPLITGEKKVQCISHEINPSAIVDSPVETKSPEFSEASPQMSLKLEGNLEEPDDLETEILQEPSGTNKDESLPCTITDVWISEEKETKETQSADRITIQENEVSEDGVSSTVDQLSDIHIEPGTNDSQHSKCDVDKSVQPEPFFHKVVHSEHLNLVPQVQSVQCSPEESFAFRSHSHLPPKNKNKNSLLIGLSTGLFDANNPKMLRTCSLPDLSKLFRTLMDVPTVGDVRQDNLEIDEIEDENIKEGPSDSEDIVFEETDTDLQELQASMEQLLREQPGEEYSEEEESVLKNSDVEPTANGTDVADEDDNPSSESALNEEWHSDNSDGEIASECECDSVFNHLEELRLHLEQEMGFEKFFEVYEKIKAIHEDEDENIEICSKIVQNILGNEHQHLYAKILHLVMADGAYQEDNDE
The note with it: at 0.1 µM.

For assay [3], the target named is T2, Serine/threonine-protein kinase Nek1 (Homo sapiens). The note with it: at 1 µM.
Assay [4] has as its target T3, Serine/threonine-protein kinase Nek2 (Homo sapiens) (UniProt P51955).
T3 sequence (whole entry): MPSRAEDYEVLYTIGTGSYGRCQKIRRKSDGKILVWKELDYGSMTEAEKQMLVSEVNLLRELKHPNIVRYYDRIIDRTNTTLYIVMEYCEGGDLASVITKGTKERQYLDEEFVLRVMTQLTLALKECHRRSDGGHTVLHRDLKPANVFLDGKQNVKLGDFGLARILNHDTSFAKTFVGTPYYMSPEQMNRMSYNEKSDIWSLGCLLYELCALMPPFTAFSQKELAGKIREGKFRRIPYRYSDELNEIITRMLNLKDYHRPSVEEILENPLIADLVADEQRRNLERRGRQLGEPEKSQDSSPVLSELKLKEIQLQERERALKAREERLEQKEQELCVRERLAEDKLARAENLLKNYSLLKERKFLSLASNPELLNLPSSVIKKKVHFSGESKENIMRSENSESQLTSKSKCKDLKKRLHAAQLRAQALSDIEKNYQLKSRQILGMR
The note with it: at 0.1 µM.

For assay [5], the target named is T3, Serine/threonine-protein kinase Nek2 (Homo sapiens). The note with it: at 1 µM.
Assay [6] deals with Serine/threonine-protein kinase Nek6 (Homo sapiens) (UniProt Q9HC98). The note with it: at 0.1 µM.
Chain of Serine/threonine-protein kinase Nek6 (Homo sapiens) (Q9HC98 whole entry): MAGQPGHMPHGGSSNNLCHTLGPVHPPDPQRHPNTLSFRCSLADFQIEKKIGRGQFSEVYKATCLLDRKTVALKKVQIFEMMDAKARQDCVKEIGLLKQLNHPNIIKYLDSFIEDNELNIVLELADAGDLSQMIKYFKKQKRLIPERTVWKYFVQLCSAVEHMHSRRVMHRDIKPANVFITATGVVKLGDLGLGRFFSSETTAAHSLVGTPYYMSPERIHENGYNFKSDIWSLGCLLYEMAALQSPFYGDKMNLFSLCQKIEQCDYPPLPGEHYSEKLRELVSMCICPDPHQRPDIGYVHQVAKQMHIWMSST
The target is the same in assay [7]. The note with it: at 1 µM.
Assay [8] addresses Serine/threonine-protein kinase Nek7 (Homo sapiens) (UniProt Q8TDX7). The note with it: at 0.1 µM.
Assay [9] shares this target. The note with it: at 1 µM.
Assay [10] addresses T4, Serine/threonine-protein kinase Nek9 (Homo sapiens) (UniProt Q8TD19).
T4 sequence (whole entry): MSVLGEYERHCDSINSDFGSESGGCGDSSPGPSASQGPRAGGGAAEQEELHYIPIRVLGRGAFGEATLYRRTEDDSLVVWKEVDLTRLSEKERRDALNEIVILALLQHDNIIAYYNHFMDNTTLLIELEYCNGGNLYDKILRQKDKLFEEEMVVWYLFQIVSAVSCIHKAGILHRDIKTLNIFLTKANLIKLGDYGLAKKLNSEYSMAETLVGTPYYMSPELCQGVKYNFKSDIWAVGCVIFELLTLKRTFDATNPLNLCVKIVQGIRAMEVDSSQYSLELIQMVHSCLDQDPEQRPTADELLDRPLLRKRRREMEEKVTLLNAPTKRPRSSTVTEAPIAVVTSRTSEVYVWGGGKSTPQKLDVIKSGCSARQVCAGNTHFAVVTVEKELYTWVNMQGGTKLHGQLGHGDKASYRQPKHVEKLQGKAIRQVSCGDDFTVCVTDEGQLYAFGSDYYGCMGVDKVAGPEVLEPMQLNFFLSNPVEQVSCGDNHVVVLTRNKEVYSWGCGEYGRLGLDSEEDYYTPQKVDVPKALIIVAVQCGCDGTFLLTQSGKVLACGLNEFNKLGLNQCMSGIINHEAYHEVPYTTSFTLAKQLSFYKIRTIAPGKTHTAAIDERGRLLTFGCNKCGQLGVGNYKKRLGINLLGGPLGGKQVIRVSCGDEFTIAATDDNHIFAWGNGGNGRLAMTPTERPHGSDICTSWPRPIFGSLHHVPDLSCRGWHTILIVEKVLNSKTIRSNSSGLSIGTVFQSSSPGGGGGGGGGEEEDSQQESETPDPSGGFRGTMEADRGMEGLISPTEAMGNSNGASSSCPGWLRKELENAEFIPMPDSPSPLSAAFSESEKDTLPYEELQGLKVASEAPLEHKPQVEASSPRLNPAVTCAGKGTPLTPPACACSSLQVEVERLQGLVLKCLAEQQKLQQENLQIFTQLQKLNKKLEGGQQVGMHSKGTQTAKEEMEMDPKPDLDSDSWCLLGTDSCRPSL
The note with it: at 0.1 µM.

Assay [11] addresses T4, Serine/threonine-protein kinase Nek9 (Homo sapiens). The note with it: at 1 µM.
The target in assay [12] is Serine/threonine-protein kinase PLK1 (Homo sapiens) (UniProt P53350). The note with it: at 0.1 µM.
Chain of Serine/threonine-protein kinase PLK1 (Homo sapiens) (P53350 whole entry): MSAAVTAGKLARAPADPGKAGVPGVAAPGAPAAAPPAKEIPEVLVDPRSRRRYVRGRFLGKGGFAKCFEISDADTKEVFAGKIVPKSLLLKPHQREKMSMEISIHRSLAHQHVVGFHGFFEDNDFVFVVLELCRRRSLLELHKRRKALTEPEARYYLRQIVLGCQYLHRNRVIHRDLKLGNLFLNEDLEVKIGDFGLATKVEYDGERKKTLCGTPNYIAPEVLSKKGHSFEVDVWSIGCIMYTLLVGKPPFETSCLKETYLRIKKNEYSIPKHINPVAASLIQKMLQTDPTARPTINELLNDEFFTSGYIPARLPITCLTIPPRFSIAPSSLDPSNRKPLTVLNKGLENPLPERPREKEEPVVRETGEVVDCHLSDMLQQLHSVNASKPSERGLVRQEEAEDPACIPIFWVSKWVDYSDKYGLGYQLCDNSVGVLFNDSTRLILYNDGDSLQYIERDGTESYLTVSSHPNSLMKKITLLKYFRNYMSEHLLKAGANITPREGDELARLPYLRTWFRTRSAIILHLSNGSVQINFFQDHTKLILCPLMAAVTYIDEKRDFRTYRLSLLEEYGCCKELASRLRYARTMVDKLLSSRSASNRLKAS
For assay [13] the target is unchanged. The note with it: at 1 µM.
In assay [14] the target is T5, Dual specificity protein kinase TTK (Homo sapiens) (UniProt P33981).
T5 sequence (whole entry): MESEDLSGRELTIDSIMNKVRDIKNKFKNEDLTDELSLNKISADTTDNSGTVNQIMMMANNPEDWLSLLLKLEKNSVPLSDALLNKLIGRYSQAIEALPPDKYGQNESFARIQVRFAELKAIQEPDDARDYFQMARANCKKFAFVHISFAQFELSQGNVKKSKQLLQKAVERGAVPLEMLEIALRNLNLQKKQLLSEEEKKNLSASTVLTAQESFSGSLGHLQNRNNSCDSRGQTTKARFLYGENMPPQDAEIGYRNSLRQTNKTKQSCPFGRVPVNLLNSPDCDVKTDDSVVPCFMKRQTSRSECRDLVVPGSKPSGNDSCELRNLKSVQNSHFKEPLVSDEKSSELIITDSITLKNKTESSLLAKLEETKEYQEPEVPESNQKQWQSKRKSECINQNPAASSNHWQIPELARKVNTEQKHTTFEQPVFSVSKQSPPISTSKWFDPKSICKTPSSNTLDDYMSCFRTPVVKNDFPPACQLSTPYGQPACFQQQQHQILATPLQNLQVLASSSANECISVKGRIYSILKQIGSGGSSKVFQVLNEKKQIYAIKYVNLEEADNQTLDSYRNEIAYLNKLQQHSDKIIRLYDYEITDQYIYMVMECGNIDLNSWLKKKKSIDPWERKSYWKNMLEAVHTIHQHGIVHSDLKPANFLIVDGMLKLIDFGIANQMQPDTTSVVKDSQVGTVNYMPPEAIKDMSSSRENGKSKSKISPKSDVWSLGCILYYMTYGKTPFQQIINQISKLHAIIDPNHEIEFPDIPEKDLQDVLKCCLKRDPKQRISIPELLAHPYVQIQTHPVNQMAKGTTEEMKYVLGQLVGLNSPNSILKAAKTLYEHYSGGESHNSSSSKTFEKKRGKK
The note with it: at 0.1 µM.

Assay [15] concerns T6, Receptor-type tyrosine-protein kinase FLT3 (Homo sapiens), P36888 [D835Y].
T6 sequence (whole entry): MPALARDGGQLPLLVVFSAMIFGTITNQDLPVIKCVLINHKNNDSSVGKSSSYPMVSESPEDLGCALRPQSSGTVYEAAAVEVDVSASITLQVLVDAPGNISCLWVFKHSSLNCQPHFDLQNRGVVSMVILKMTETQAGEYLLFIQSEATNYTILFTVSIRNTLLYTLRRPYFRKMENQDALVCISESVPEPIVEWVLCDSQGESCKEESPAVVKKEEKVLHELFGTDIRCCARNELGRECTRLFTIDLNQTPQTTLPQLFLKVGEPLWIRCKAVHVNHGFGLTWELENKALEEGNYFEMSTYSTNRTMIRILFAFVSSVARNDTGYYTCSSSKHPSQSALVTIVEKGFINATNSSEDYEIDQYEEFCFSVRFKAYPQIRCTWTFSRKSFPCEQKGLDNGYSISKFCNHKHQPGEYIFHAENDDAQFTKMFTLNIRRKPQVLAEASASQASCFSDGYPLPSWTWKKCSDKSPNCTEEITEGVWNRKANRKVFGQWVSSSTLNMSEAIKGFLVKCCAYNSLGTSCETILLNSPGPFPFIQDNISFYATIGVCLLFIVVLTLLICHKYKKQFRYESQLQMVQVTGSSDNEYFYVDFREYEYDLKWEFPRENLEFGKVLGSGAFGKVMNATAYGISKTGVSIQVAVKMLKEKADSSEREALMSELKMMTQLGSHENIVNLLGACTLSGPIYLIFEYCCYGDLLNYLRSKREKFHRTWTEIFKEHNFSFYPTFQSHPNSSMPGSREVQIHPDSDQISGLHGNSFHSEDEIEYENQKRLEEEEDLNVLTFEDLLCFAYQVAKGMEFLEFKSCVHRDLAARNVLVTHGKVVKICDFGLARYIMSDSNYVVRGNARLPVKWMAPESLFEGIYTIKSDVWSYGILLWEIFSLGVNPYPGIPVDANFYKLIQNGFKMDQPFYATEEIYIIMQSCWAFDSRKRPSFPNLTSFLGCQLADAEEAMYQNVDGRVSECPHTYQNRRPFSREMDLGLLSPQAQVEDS
The note with it: at 1 µM.

Assay [16] addresses Vascular endothelial growth factor receptor 3 (Homo sapiens) (UniProt P35916). The note with it: at 0.1 µM.
For assay [17] the target is unchanged. The note with it: at 1 µM.
In assay [18] the target is Macrophage colony-stimulating factor 1 receptor (Homo sapiens) (UniProt P07333). The note with it: at 0.1 µM.
Chain of Macrophage colony-stimulating factor 1 receptor (Homo sapiens) (P07333 whole entry): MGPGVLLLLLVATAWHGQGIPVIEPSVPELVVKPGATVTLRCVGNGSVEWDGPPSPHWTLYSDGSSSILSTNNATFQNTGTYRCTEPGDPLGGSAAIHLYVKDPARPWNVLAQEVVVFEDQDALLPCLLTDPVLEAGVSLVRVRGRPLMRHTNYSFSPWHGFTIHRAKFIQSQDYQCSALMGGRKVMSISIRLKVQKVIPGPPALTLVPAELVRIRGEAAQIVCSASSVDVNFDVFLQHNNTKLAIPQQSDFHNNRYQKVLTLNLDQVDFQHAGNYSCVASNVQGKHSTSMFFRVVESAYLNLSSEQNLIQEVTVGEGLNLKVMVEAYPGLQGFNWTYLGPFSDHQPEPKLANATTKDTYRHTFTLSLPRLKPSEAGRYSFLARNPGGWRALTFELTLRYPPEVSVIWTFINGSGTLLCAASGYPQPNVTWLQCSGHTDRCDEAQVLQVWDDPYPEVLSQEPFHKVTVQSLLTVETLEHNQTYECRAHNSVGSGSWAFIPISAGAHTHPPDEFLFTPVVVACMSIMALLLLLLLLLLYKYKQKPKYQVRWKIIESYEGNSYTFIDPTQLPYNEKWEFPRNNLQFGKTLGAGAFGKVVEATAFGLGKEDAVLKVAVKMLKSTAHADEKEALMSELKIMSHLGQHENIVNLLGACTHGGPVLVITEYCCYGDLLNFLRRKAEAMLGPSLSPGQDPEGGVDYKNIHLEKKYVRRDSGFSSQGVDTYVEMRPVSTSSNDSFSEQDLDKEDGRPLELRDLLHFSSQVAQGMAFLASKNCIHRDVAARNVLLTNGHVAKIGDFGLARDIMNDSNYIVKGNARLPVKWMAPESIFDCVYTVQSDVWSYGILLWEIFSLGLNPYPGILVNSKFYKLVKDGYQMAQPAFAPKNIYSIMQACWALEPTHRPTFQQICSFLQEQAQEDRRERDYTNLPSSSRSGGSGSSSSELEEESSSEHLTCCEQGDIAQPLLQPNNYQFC
For assay [19] the target is unchanged. The note with it: at 1 µM.
Assay [20] addresses Tyrosine-protein kinase Fyn (Homo sapiens) (UniProt P06241). The note with it: at 0.1 µM.

Structures are written as SMILES.

Chain of Serine/threonine-protein kinase Nek7 (Homo sapiens) (Q8TDX7 whole entry, looked up): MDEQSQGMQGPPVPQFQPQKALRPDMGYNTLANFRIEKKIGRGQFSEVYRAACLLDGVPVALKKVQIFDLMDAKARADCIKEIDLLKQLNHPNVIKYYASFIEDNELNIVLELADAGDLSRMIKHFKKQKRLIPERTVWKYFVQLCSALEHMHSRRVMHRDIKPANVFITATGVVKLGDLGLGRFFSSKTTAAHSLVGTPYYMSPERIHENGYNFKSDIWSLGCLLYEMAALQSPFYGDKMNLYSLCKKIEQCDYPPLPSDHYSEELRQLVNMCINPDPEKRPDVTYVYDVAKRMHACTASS
Chain of Vascular endothelial growth factor receptor 3 (Homo sapiens) (P35916 whole entry): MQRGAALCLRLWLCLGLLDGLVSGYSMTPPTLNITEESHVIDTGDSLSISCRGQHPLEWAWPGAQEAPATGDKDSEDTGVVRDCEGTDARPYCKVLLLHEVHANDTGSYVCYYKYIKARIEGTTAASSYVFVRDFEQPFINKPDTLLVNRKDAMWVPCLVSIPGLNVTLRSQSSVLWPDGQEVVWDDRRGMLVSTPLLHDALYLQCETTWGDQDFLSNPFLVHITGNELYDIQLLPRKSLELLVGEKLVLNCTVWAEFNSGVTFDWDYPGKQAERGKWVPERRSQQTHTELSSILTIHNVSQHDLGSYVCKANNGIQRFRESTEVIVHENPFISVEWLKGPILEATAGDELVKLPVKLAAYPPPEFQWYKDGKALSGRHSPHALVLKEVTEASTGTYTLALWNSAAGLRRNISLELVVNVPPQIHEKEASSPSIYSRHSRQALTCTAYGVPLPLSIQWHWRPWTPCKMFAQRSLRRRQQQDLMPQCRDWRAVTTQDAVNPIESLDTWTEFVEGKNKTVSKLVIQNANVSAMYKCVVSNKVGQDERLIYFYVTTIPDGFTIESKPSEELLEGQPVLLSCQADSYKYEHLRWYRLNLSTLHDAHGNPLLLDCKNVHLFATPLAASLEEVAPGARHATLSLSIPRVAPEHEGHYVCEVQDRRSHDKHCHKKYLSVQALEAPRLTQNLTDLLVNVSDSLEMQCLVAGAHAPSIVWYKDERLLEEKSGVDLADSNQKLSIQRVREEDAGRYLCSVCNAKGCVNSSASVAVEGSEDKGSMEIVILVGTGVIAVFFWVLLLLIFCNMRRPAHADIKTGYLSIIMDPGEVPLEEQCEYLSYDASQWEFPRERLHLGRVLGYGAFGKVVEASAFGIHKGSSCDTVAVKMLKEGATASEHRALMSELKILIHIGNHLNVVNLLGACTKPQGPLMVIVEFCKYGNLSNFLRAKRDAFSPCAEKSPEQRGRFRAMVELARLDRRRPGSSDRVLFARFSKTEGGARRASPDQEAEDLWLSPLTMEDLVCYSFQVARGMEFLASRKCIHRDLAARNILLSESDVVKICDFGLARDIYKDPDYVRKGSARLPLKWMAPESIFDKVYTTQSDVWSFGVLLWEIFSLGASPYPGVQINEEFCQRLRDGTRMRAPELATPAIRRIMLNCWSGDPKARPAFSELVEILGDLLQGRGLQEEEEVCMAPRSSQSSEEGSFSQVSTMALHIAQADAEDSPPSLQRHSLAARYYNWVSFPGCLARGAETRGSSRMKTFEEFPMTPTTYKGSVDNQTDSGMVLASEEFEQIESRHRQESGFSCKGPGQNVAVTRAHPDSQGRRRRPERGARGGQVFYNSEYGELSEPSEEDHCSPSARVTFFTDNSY
Chain of Tyrosine-protein kinase Fyn (Homo sapiens) (P06241 2-537 limits assumed): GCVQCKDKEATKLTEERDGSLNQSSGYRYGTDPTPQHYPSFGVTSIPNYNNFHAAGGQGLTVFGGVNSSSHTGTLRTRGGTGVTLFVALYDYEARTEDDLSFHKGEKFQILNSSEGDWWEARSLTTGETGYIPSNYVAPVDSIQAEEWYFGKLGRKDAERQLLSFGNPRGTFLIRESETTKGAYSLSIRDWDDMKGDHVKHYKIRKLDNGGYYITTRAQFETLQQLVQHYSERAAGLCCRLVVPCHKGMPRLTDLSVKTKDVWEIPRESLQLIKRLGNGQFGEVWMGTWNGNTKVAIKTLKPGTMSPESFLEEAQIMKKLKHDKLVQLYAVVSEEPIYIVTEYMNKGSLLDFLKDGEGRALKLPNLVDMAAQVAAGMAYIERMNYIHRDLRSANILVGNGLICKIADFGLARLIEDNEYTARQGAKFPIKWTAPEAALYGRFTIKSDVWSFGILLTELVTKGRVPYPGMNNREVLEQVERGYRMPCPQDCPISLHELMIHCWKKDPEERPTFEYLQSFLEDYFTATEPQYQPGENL

Regarding `Cc1ccc2c(-c3ccnc(Nc4ccc5c(c4)OCCO5)n3)c(-c3ccc(C(F)(F)F)cc3)nn2n1`, the inhibition is -0.03% in [1]; 0.53% in assay [2]; 1.72% in assay [3]; 1.37% in [4]; 1.37% in assay [5]; 0.53% in [6]. In addition, the inhibition is -0.1% in assay [7]; -0.01% in [8]; 0% in assay [9]; 1.38% in [10]; 1.95% in assay [11]; -2.52% in [12]. The inhibition in [13] is 2.75%; in [14], 4.62%; in assay [15], -0.37%; in [16] it was -1.78%; in assay [17], 2.51%; in assay [18], -1.16%. The inhibition in assay [19] stood at 14.6%; in assay [20], 1.42%.
Turning to `ON=C1CCc2cc(-c3nc(C4CCNCC4)[nH]c3-c3ccncc3)ccc21`, the inhibition in assay [1] is 2.68%; in assay [2], 0.37%; in assay [3] it was -0.17%; in [4], 0.86%; in [5], 1.18%; in [6], -0.82%. For the same molecule, the inhibition in assay [7] is -3.55%; in assay [8] it was 2.03%; in [9], 0.72%; in assay [10], 4.01%; in [11] it was 1.01%; in [12] it was 1.85%. Further, the inhibition in [13] was 0.96%; in [14] it was 3.99%; in assay [15] it was 2.96%; in assay [16] it was -0.02%; in assay [17], 0.4%; in [18], 2.19%. Also, the inhibition worked out at 0.63% in [19] and 2.09% in [20].
